Screening data deposited in PubChem by National Center for Advancing Translational Sciences (NCATS).
The sample as a whole holds a higher share of hits than the screen did.
Pf Dd2 inh – blocks in vitro growth of P. falciparum Dd2; P. falciparum Dd2 growth, SYBR Green, 72 h; Potency, µM (doses to about 28.9 µM), for the others: at the top dose activity, negative = inhibition, hits mostly inhibitors; hit rate 4.3% among 120,000; AID 1347417; active = well fitted inhibition curve with a large enough effect;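 note: plate controls were DMSO vehicle for no effect and reference drug for full effect; nearly all actives have a fitted effect of over 65% in size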
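Infected erythrocytes (Dd2, 0.3% parasitemia, 2.5% hematocrit final) are added to compound in RPMI-1640/Albumax II medium, grown 72 h at 37C in low oxygen, then lysed with saponin/Triton-X containing SYBR Green and read by fluorescence.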
Starred values were filed as active, the others as inactive; [ ] = dose if it differs, or a comment. Potency is the fitted concentration of half-maximal effect.

O=C(NCc1ccc2c(c1)CCN2C(=O)c1ccc(Cl)cc1)c1ccco1 was read as Pf Dd2 inh 35%.
CCc1noc(-c2cn(C3CCN(C(=O)C(C)c4ccccc4)CC3)nn2)n1 (stereo not drawn) was read as Pf Dd2 inh -1%.
Screening CN(C)S(=O)(=O)N1CCCC1C(=O)Nc1ccc(-c2cccc(F)c2)cc1 (stereo not drawn) returned Pf Dd2 inh -6%.
Screening Cc1ccccc1-n1c(/C=C/c2c(C)[nH]c3ccccc23)nc2ccccc2c1=O returned Pf Dd2 inh 3.2µM*.
For COc1ccc(N2Cc3c(NC4CCCC4)ncnc3N(C)CC2=O)cc1 the results were Pf Dd2 inh -1%.
`Cc1ncc2n1C(=O)N(C1CCN(C(=O)c3cccc(Cl)c3)CC1)C2` gave Pf Dd2 inh -7%.
Screening COc1ccc(C)cc1NC(=O)c1ccc2c(c1)N(Cc1cccc(Cl)c1)C(=O)c1ccccc1S2=O (stereo not drawn) returned Pf Dd2 inh 7.9µM*.
For COc1ccc(NC(=O)O[C@@H]2CO[C@H]3[C@@H]2OC[C@@H]3NS(=O)(=O)Cc2ccccc2)cc1 the results were Pf Dd2 inh -4%.
CCOc1ccccc1NC(=O)N1CCc2nc(OCCOC)ccc2C1 was read as Pf Dd2 inh inactive.
CC(C)NC(=O)CCC[C@@H]1[C@H]2CCCN3CCC[C@@H](CN1Cc1ccccc1)[C@@H]23 was read as Pf Dd2 inh inactive.
`CCOc1ccc(CNC(=O)c2ccc3c(c2)N(CC)CCS3)cc1` gave Pf Dd2 inh 36%.
COCC(=O)NC[C@H]1O[C@H](Cc2cc(CN(C)C)on2)CC[C@@H]1O was read as Pf Dd2 inh 0%[44.1 µM].
Screening Cc1ccc(C(=O)N[C@H]2CO[C@H]3[C@@H]2OC[C@H]3OC(=O)Nc2ccccc2)cc1 returned Pf Dd2 inh -4%[44.1 µM].
`COCc1ccc2c(c1)c(OC(C)(C)C(=O)NCCCn1ccnc1)nn2Cc1ccccc1` gave Pf Dd2 inh -13%.
COCCCNc1nc2c([S+](=O)([O-])c3ccncc3)nnn2c2ccccc12 was read as Pf Dd2 inh -22%.
C=Cc1ccc(Cn2c(C(=O)O)c(CNC3CCCCC3)c3ccc(OC)cc32)cc1 was read as Pf Dd2 inh 11µM*.
`O=C(c1ccco1)N1CCC(Oc2cccc(F)c2)C1` (stereo not drawn) gave Pf Dd2 inh inactive.
For Cn1c(CCNC(=O)C2CCCN(C(=O)c3ccccc3)CCC(=O)NCC2)nc2ccccc21 (stereo not drawn) the results were Pf Dd2 inh 9%.
`O=C(c1cccs1)N1CCC2(CC1)NC(=O)N(Cc1ccc(F)cc1)C2=O` gave Pf Dd2 inh -6%.
`CC(C)CN1C(=O)c2cccn2CC1CNC(=O)c1cccc(F)c1` (stereo not drawn) gave Pf Dd2 inh -24%.
c1ccc(N2CCN(Cc3cccn3-c3nnc(N4CCN(C5CCCCC5)CC4)s3)CC2)cc1 was read as Pf Dd2 inh -1%.
O=C(Nc1cccc(F)c1)N1C[C@@H]2C[C@H](C1)c1ccc(-c3cccc(C(F)(F)F)c3)c(=O)n1C2 was read as Pf Dd2 inh 1%.
Cc1cnc(C(=O)N2CCC(N3C[C@H](O)C[C@H]3C(=O)NC3CCCCC3)CC2)cn1 was read as Pf Dd2 inh 10%.
CO[C@H]1C(=O)N(C2CCN(C(=O)C3CCCC3)CC2)[C@H]1c1ccncc1 was read as Pf Dd2 inh 13%.
`CC1CCc2nc(NC(=O)COc3ccc(C(C)(C)C)cc3)sc2C1` (stereo not drawn) gave Pf Dd2 inh 72%.
For CCNC(=O)N1CCc2cc(OC)c(OC)cc2C1CNC(=O)CC(C)C (stereo not drawn) the results were Pf Dd2 inh 0%.
COCCCNC(=O)c1ccc(CSc2nc3cccnc3n2Cc2ccc(OC)cc2)cc1 was read as Pf Dd2 inh -15%.
For COc1cccc(C(=O)NC2CCN(c3cc(-c4ccccc4)[nH]n3)CC2)c1OC the results were Pf Dd2 inh -7%.
For Cc1ccc(CSc2nc3ccccc3c3nc(CCn4c(C)nc5ccccc54)nn23)cc1 the results were Pf Dd2 inh 3%.
Cc1c(C(=O)O)sc2ncnc(NCC3(O)CCCCC3)c12 was read as Pf Dd2 inh 1%.
Screening COc1cc(CNc2ccc3[nH]c(=O)[nH]c3c2)cc(Br)c1OCc1ccc(F)cc1 returned Pf Dd2 inh 13µM*.
Screening COc1ccc(CNc2nc(SCc3ccccc3Cl)nc3ccccc23)cc1 returned Pf Dd2 inh inactive.
Screening COc1ccc(-c2nnc3ccc(Nc4cccc(OC)c4)nn23)nc1 returned Pf Dd2 inh 10µM*.
For CCc1noc(-c2ccn3c(CNC(=O)c4cc(F)cc(F)c4)nnc3c2)n1 the results were Pf Dd2 inh -23%.
Screening O=C(c1ccccc1)N1CCC2(CC1)CCN(CCc1ccccc1)c1ccccc1O2 returned Pf Dd2 inh -24%.
`Cc1ccc(S(=O)(=O)c2cn(Cc3ccccc3)c3cc(N4CCOCC4)c(F)cc3c2=O)cc1` gave Pf Dd2 inh 7.9µM*.
O=C1NCc2ccccc2CC12CCCN2Cc1ccc2ccccc2n1 (stereo not drawn) was read as Pf Dd2 inh 5%.
Screening O=C1CCN(S(=O)(=O)c2ccccc2)CCCN(Cc2ccccc2)CCN1 returned Pf Dd2 inh 8.9µM*.
CN1C[C@@H]2CCCN3CCC[C@@H]([C@H]23)[C@H]1CCCC(=O)NCCc1nc2ccccc2[nH]1 was read as Pf Dd2 inh 5%.
Screening Cc1cccc(C)c1CN1CC2(COCC1=O)CN(c1ccc(C(F)(F)F)cn1)C2 returned Pf Dd2 inh -1%[44.1 µM].
Cc1nc(C)c(CN(C)C2CCCN(CCc3ccccc3)C2)nc1C (stereo not drawn) was read as Pf Dd2 inh -16%.
`COc1ccc(CCN(Cc2ccccc2F)CC2(O)CCCNC2)cc1` (stereo not drawn) gave Pf Dd2 inh 13µM*.
For Cc1ccc(C)c(S(=O)(=O)N2CCCC(Cn3c(C)nc4cccnc43)C2)c1 (stereo not drawn) the results were Pf Dd2 inh -47%.
`Cc1ccc(C(=O)N[C@@H]2CN(c3ncccn3)C[C@H]2CO)cn1` gave Pf Dd2 inh -23%.
CN1CC[C@H]2CN(C(=O)COCc3nc4ccc(F)cc4[nH]3)C[C@H]21 was read as Pf Dd2 inh -18%.
`CCCN1CCN(CCCNC(=O)Cn2c(-c3cccs3)cc3cc(Cl)ccc32)CC1` gave Pf Dd2 inh 8.9µM*.
`CCn1cc(C(=O)N2CCC3(CCCN(C)C3=O)C2)cn1` (stereo not drawn) gave Pf Dd2 inh -5%.
`CC(=O)NC[C@@H]1C=C(C)[C@H](Cc2nc3ccccc3n2C)C[C@H]1C(C)C` gave Pf Dd2 inh inactive.
For COc1cc(C(=O)N2CCCN(c3cc(-c4ccc(C)c(C)c4)[nH]n3)CC2)cc(OC)c1OC the results were Pf Dd2 inh -7%.
For O=C(NCCc1ccncc1)C1CN(C(=O)Cc2ccccc2Cl)CC12CCOCC2 (stereo not drawn) the results were Pf Dd2 inh 9%.
`COCCNC(=O)c1nc2sccn2c1Br` gave Pf Dd2 inh 1%[44.1 µM].
